Bioassay records (PubChem BioAssay)
Rows were chosen to be rich in hits. Some 2.4% of all compounds tested hit in one or more screens of this group.
STAT3 inh: IL-6 driven STAT3 reporter inhibitors, primary screen, U3A cells, luciferase, luminescence, MLSCN library. IL-6 STAT3-luciferase reporter; host cell line lacks STAT1. AID 862, 2007. inhibition, % at 5.5 µM. 0.89% of 190,000 active;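 active means inhibition above the mean inhibition across all screened compounds plus 3 SD, cut at about 44% in these data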;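 further: 0% = DMSO only wells and 100% = 100 µM nifuroxazide control wells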
STAT1 inh: STAT1 signaling inhibitors, primary screen, cell-based, HTS, luciferase reporter. inhibition, % at 5.5 µM. NIH 3T3 STAT1-luciferase reporter, IFN-gamma, luminescence. AID 920, 2007. 0.35% of 200,000 active;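 active means inhibition above a set limit, the mean inhibition across all tested compounds plus 3 SD, cut at about 34% in these data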;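 further: 0% = IFN-gamma with DMSO and 100% = IFN-gamma with 300 µM nifuroxazide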
PPC-1+TRAIL kill: compounds killing PPC-1 cancer cells with TRAIL present, primary screen, TRAIL potentiator project, ATPLite luminescence, uHTS. PPC-1 cells + TRAIL, ATPLite viability luminescence. cell killing (% activity), % at 4 µM or 5 µM. 0.41% of 220,000 active;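 active means cell killing above 50% in the first pass at 4 µM, then a duplicate retest at 5 µM averaging 50% or more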;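 further: plate controls were cells with TRAIL plus DMSO for no effect and medium-only wells lacking cells for full effect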
C8 TRAIL sens: viability loss with TRAIL in NB7+C8 cells, primary screen, TRAIL sensitizer project, cell-based, ATPlite luminescence; inhibition (viability loss, TRAIL sensitization), % at 10 µM; 1% of 360,000 active; AID 624354, 2012;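 active means compounds causing at least 50% loss of cell viability in the single-dose screen, relative to plate controls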
HSF1 inh: HSF1 inhibitors in luciferase reporter cells, primary screen, cell-based, NIH3T3, luminescence | NIH3T3-HGL HSE-luciferase, MG132-induced, luminescence 8 h; hits give low values | activity change, negative = inhibition, % at 7.5 µM (by protocol) | 0.77% of 300,000 active;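 active means more than half of replicate wells show activity change below -50%, luminescence cut by over half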;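 further: luciferase reports HSF-1 transcriptional activity via heat shock element; 0% = median of DMSO wells and -100% = zero luminescence signal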
HSP90 inh: HSP90 inhibitors, primary screen, cell lysate, luminescence. AID 1789, 2009. Rabbit reticulocyte lysate, luciferase refolding luminescence, 3 h. 0.91% of 290,000 active. inhibition, % at 5.6 µM. Heat shock protein HSP 90 (rabbit reticulocyte lysate; luciferase refolding);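 active means inhibition above the screen-wide mean plus 3 SD, computed separately per campaign, cut at about 16% in these data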;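 further: 0% = DMSO wells and 100% = 60 µM geldanamycin wells; inhibitors lower the luminescence because luciferase stays unfolded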
PPC-1 tox: cytotoxicity in PPC-1 cells, confirmation, cytotoxicity control for TRAIL apoptosis potentiator project, cell-based, ATP content luminescence; PPC-1 viability, ATPlite luminescence, overnight; cytotoxicity, % at 5 µM; 50% of 1,200 active; shares compounds with PPC-1+TRAIL kill; AID 1447, 2008;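 active means reconfirmed compounds whose average cytotoxicity reaches 50% or more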;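 further: 0% = DMSO-treated cells and 100% = wells holding medium but no cells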
Active calls of the source: *.

For Cc1ccccc1-c1noc(-c2ccc(Cl)cc2)n1 the results were STAT3 inh -28, STAT1 inh -13, PPC-1+TRAIL kill -16, C8 TRAIL sens 23, HSF1 inh 9 and HSP90 inh -1.
For CC(/C=C1\SC(=S)N(CCC(=O)Nc2cccc(C(=O)O)c2)C1=O)=C\c1ccccc1 the results were C8 TRAIL sens -1, HSF1 inh -4 and HSP90 inh 2.
`CCOC(=O)c1ccc(Nc2cc(C)nc(C)c2C(=O)OCC)cc1` gave STAT3 inh 16, STAT1 inh -2, PPC-1+TRAIL kill 4, C8 TRAIL sens 11, HSF1 inh -6, HSP90 inh 1 and PPC-1 tox -2.
For CCCOc1ccc(N2C(=O)C3C(C(C)C)NC4(C(=O)c5ccccc5C4=O)C3C2=O)cc1 (stereo not given) the results were STAT3 inh 18, STAT1 inh 4, PPC-1+TRAIL kill 0, C8 TRAIL sens 1, HSF1 inh 3, HSP90 inh 3 and PPC-1 tox 6.
For COc1cc(C(=O)C(=O)N2CCN(c3ccccc3)CC2)cc(OC)c1OC the results were C8 TRAIL sens 3.
Screening Cc1ccc(S(=O)(=O)NC2CCCC(C(=O)O)C2)cc1 (stereo not given) returned STAT3 inh 9, STAT1 inh 1, PPC-1+TRAIL kill 11, C8 TRAIL sens -13, HSF1 inh -5, HSP90 inh -1 and PPC-1 tox 13.
`COc1ccc(NC(=O)c2cc([N+](=O)[O-])ccc2O)cc1` gave STAT3 inh 105*, STAT1 inh 94*, PPC-1+TRAIL kill 75*, C8 TRAIL sens 91*, HSF1 inh -73*, HSP90 inh 81* and PPC-1 tox 77*.
For COc1ccc(C(=O)/C(=C/N(C)C)S(=O)(=O)c2ccccc2)cc1 the results were STAT3 inh 4, STAT1 inh -4, PPC-1+TRAIL kill -17, C8 TRAIL sens 33, HSF1 inh 0, HSP90 inh 6 and PPC-1 tox -44.
Screening O=[N+]([O-])c1ccc(N/N=C/c2cn(-c3ccccc3)nc2-c2ccccc2)cc1 returned STAT3 inh 8, STAT1 inh 4, PPC-1+TRAIL kill 14, C8 TRAIL sens 19, HSF1 inh 29 and HSP90 inh 2.
`Nc1ccc(/C=C/c2ccc3ncccc3c2)cc1` gave PPC-1+TRAIL kill 69*, C8 TRAIL sens 47, HSF1 inh 22, HSP90 inh 12 and PPC-1 tox 70*.
Cc1cccc(N2C(=S)NC3c4ccccc4OC2(C)C3C(=O)N(C)C)c1 (stereo not given) was read as STAT3 inh 3, STAT1 inh 2, PPC-1+TRAIL kill 4, C8 TRAIL sens -4, HSF1 inh -3, HSP90 inh 0 and PPC-1 tox -1.
For CC1(Oc2cccc(C#N)c2)CCN(Cc2ccccc2OC(F)F)C1 (stereo not given) the results were C8 TRAIL sens -5.
For CCCc1ccc(C(O)c2ncc(-c3cccc(F)c3)[nH]2)cc1 (stereo not given) the results were C8 TRAIL sens -27.
`CC1(C)CC(=O)c2sc(NC(=O)c3ccccc3)nc2C1` gave STAT3 inh 18, STAT1 inh -30, PPC-1+TRAIL kill 52*, HSF1 inh 17, HSP90 inh -2 and PPC-1 tox 52*.
Screening O=C(NCC1CCCO1)c1ccc2c(c1)C(=O)N(C1CCCCC1)C2=O (stereo not given) returned STAT3 inh 8, STAT1 inh 3, PPC-1+TRAIL kill 9, C8 TRAIL sens -7, HSF1 inh 2, HSP90 inh 3 and PPC-1 tox -5.
